# Test results published in PMC8384837, “Expanding the binding specificity for RNA recognition by a PUF domain”.
# Legend:
# Experiment in all cases: yeast three-hybrid, YBZ-1, SC-Leu-His + 0.5 mM 3-AT, 4 days
# Conditions in all cases: tags: N-Gal4 AD-HA kept; label: inside an RPR1-promoter hybrid RNA with tandem MS2 sites; ssRNA
# PUM1 PUF domain R8-RYF = PUM1 PUF domain R8-RYF (Homo sapiens, UniProt Q14671 828-1176, N1122R;Q1126F)
# How it was run: (§1)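 A centromeric plasmid in strain YBZ-1 co-expressed Pumilio-1 PUF domain libraries, randomized at the three base-contacting residues of each repeat, with matching RNA elements; the strain carries a LexA–MS2 coat fusion and a HIS3 reporter. After four days on SC-Leu (input) or SC-Leu-His + 0.5 mM 3-AT (selection), the repeat regions were PCR-amplified and Illumina-sequenced. The interaction score is the log change in variant frequency from input to selection, using log2 and a pseudocount of 1 where absent.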
# PUM1 PUF domain R8-RFE = PUM1 PUF domain R8-RFE (Homo sapiens, UniProt Q14671 828-1176, N1122R;Y1123F;Q1126E)
# How it was run: as §1
# PUM1 PUF domain R8-NWE = PUM1 PUF domain R8-NWE (Homo sapiens, UniProt Q14671 828-1176, Y1123W;Q1126E)
# How it was run: as §1
# PUM1 PUF domain R7-RSL = PUM1 PUF domain R7-RSL (Homo sapiens, UniProt Q14671 828-1176, S1079R;N1080S;E1083L)
# How it was run: as §1
# PUM1 PUF domain R1-SGE = PUM1 PUF domain R1-SGE (Homo sapiens, UniProt Q14671 828-1176, R864G;Q867E)
# How it was run: as §1
# PUM1 PUF domain R3-WAR = PUM1 PUF domain R3-WAR (Homo sapiens, UniProt Q14671 828-1176, C935W;R936A;Q939R)
# How it was run: as §1
# PUM1 PUF domain R3-YCD = PUM1 PUF domain R3-YCD (Homo sapiens, UniProt Q14671 828-1176, C935Y;R936C;Q939D)
# How it was run: as §1
# PUM1 PUF domain R3-LSN = PUM1 PUF domain R3-LSN (Homo sapiens, UniProt Q14671 828-1176, C935L;R936S;Q939N)
# How it was run: as §1
# PUM1 PUF domain R5-GRK = PUM1 PUF domain R5-GRK (Homo sapiens, UniProt Q14671 828-1176, C1007G;Q1011K)
# How it was run: as §1
# PUM1 PUF domain R3-YYA = PUM1 PUF domain R3-YYA (Homo sapiens, UniProt Q14671 828-1176, C935Y;R936Y;Q939A)
# How it was run: as §1
# PUM1 PUF domain R3-RAQ = PUM1 PUF domain R3-RAQ (Homo sapiens, UniProt Q14671 828-1176, C935R;R936A)
# How it was run: as §1
# PUM1 PUF domain R4-KGY = PUM1 PUF domain R4-KGY (Homo sapiens, UniProt Q14671 828-1176, N971K;H972G;Q975Y)
# How it was run: as §1
# PUM1 PUF domain R4-WGA = PUM1 PUF domain R4-WGA (Homo sapiens, UniProt Q14671 828-1176, N971W;H972G;Q975A)
# How it was run: as §1
# PUM1 PUF domain R4-VRT = PUM1 PUF domain R4-VRT (Homo sapiens, UniProt Q14671 828-1176, N971V;H972R;Q975T)
# How it was run: as §1
# PUM1 PUF domain R3-VRV = PUM1 PUF domain R3-VRV (Homo sapiens, UniProt Q14671 828-1176, C935V;Q939V)
# How it was run: as §1
# PUM1 PUF domain R5-RYI = PUM1 PUF domain R5-RYI (Homo sapiens, UniProt Q14671 828-1176, C1007R;R1008Y;Q1011I)
# How it was run: as §1
# PUM1 PUF domain R5-RGT = PUM1 PUF domain R5-RGT (Homo sapiens, UniProt Q14671 828-1176, C1007R;R1008G;Q1011T)
# How it was run: as §1
# PUM1 PUF domain R1-KTE = PUM1 PUF domain R1-KTE (Homo sapiens, UniProt Q14671 828-1176, S863K;R864T;Q867E)
# How it was run: as §1
# PUM1 PUF domain R4-SQR = PUM1 PUF domain R4-SQR (Homo sapiens, UniProt Q14671 828-1176, N971S;H972Q;Q975R)
# How it was run: as §1
# PUM1 PUF domain R7-GND = PUM1 PUF domain R7-GND (Homo sapiens, UniProt Q14671 828-1176, S1079G;E1083D)
# How it was run: as §1
# Chain of PUM1 PUF domain R5-GRK (Q14671 828-1176 C1007G/Q1011K): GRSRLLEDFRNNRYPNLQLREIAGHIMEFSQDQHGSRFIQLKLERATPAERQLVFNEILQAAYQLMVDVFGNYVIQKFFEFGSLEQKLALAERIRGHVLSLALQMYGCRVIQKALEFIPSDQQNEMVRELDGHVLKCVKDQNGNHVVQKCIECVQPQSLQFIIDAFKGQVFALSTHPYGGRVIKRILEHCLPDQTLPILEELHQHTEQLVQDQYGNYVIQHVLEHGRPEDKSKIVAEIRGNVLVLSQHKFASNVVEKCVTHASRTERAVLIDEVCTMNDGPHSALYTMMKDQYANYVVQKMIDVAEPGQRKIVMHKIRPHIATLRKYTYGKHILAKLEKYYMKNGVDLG
# Chain of PUM1 PUF domain R1-SGE (Q14671 828-1176 R864G/Q867E): as the sequence (Q14671 828-1176 C1007G/Q1011K) above, with R37G, Q40E, G180C, K184Q counted along it
# Chain of PUM1 PUF domain R4-WGA (Q14671 828-1176 N971W/H972G/Q975A): as the sequence (Q14671 828-1176 C1007G/Q1011K) above, with N144W, H145G, Q148A, G180C, K184Q counted along it
# Chain of PUM1 PUF domain R3-WAR (Q14671 828-1176 C935W/R936A/Q939R): as the sequence (Q14671 828-1176 C1007G/Q1011K) above, with C108W, R109A, Q112R, G180C, K184Q counted along it
# Chain of PUM1 PUF domain R7-RSL (Q14671 828-1176 S1079R/N1080S/E1083L): as the sequence (Q14671 828-1176 C1007G/Q1011K) above, with G180C, K184Q, S252R, N253S, E256L counted along it
# Chain of PUM1 PUF domain R8-RFE (Q14671 828-1176 N1122R/Y1123F/Q1126E): as the sequence (Q14671 828-1176 C1007G/Q1011K) above, with G180C, K184Q, N295R, Y296F, Q299E counted along it
# Chain of PUM1 PUF domain R8-NWE (Q14671 828-1176 Y1123W/Q1126E): as the sequence (Q14671 828-1176 C1007G/Q1011K) above, with G180C, K184Q, Y296W, Q299E counted along it
# Chain of PUM1 PUF domain R3-LSN (Q14671 828-1176 C935L/R936S/Q939N): as the sequence (Q14671 828-1176 C1007G/Q1011K) above, with C108L, R109S, Q112N, G180C, K184Q counted along it
# Chain of PUM1 PUF domain R3-YCD (Q14671 828-1176 C935Y/R936C/Q939D): as the sequence (Q14671 828-1176 C1007G/Q1011K) above, with C108Y, R109C, Q112D, G180C, K184Q counted along it
# Chain of PUM1 PUF domain R7-GND (Q14671 828-1176 S1079G/E1083D): as the sequence (Q14671 828-1176 C1007G/Q1011K) above, with G180C, K184Q, S252G, E256D counted along it
# Chain of PUM1 PUF domain R8-RYF (Q14671 828-1176 N1122R/Q1126F): as the sequence (Q14671 828-1176 C1007G/Q1011K) above, with G180C, K184Q, N295R, Q299F counted along it
# Chain of PUM1 PUF domain R3-VRV (Q14671 828-1176 C935V/Q939V): as the sequence (Q14671 828-1176 C1007G/Q1011K) above, with C108V, Q112V, G180C, K184Q counted along it
# Chain of PUM1 PUF domain R4-KGY (Q14671 828-1176 N971K/H972G/Q975Y): as the sequence (Q14671 828-1176 C1007G/Q1011K) above, with N144K, H145G, Q148Y, G180C, K184Q counted along it
# Chain of PUM1 PUF domain R5-RYI (Q14671 828-1176 C1007R/R1008Y/Q1011I): as the sequence (Q14671 828-1176 C1007G/Q1011K) above, with G180R, R181Y, K184I counted along it
# Chain of PUM1 PUF domain R4-SQR (Q14671 828-1176 N971S/H972Q/Q975R): as the sequence (Q14671 828-1176 C1007G/Q1011K) above, with N144S, H145Q, Q148R, G180C, K184Q counted along it
# Chain of PUM1 PUF domain R1-KTE (Q14671 828-1176 S863K/R864T/Q867E): as the sequence (Q14671 828-1176 C1007G/Q1011K) above, with S36K, R37T, Q40E, G180C, K184Q counted along it
# Chain of PUM1 PUF domain R3-YYA (Q14671 828-1176 C935Y/R936Y/Q939A): as the sequence (Q14671 828-1176 C1007G/Q1011K) above, with C108Y, R109Y, Q112A, G180C, K184Q counted along it
# Chain of PUM1 PUF domain R5-RGT (Q14671 828-1176 C1007R/R1008G/Q1011T): as the sequence (Q14671 828-1176 C1007G/Q1011K) above, with G180R, R181G, K184T counted along it
# Chain of PUM1 PUF domain R4-VRT (Q14671 828-1176 N971V/H972R/Q975T): as the sequence (Q14671 828-1176 C1007G/Q1011K) above, with N144V, H145R, Q148T, G180C, K184Q counted along it
# Chain of PUM1 PUF domain R3-RAQ (Q14671 828-1176 C935R/R936A): as the sequence (Q14671 828-1176 C1007G/Q1011K) above, with C108R, R109A, G180C, K184Q counted along it
sequence,measurement,setting,value
GGCUAGAACUAGUGGAUCCCCCGGCGCCCGGCGGCUCGAGCCCGGGUAAGCGUAAAUAGUCUGCAUGCCGCCGGGCGCCAUGCCUGCAGGUCGACUCUAGAAAACAUG,binding signal,PUM1 PUF domain R8-RYF,4.88 log2 enrichment (interaction score)
same,binding signal,PUM1 PUF domain R8-RFE,3.87 log2 enrichment (interaction score)
same,binding signal,PUM1 PUF domain R8-NWE,1.64 log2 enrichment (interaction score)
GGCUAGAACUAGUGGAUCCCCCGGCGCCCGGCGGCUCGAGCCCGGGUAAGUCUAAAUAGUCUGCAUGCCGCCGGGCGCCAUGCCUGCAGGUCGACUCUAGAAAACAUG,binding signal,PUM1 PUF domain R7-RSL,2.11 log2 enrichment (interaction score)
GGCUAGAACUAGUGGAUCCCCCGGCGCCCGGCGGCUCGAGCCCGGGUAAGUGUAAAUGGUCUGCAUGCCGCCGGGCGCCAUGCCUGCAGGUCGACUCUAGAAAACAUG,binding signal,PUM1 PUF domain R1-SGE,5.2 log2 enrichment (interaction score)
GGCUAGAACUAGUGGAUCCCCCGGCGCCCGGCGGCUCGAGCCCGGGUAAGUGUAAGUAGUCUGCAUGCCGCCGGGCGCCAUGCCUGCAGGUCGACUCUAGAAAACAUG,binding signal,PUM1 PUF domain R3-WAR,2.85 log2 enrichment (interaction score)
same,binding signal,PUM1 PUF domain R3-YCD,3.96 log2 enrichment (interaction score)
same,binding signal,PUM1 PUF domain R3-LSN,4.28 log2 enrichment (interaction score)
GGCUAGAACUAGUGGAUCCCCCGGCGCCCGGCGGCUCGAGCCCGGGUAAGUGUGAAUAGUCUGCAUGCCGCCGGGCGCCAUGCCUGCAGGUCGACUCUAGAAAACAUG,binding signal,PUM1 PUF domain R5-GRK,1.55 log2 enrichment (interaction score)
GGCUAGAACUAGUGGAUCCCCCGGCGCCCGGCGGCUCGAGCCCGGGUAAGUGUUAAUAGUCUGCAUGCCGCCGGGCGCCAUGCCUGCAGGUCGACUCUAGAAAACAUG,binding signal,PUM1 PUF domain R5-GRK,4.85 log2 enrichment (interaction score)
GGCUAGAACUAGUGGAUCCCCCGGCGCCCGGCGGCUCGAGCCCGGGUAAGUGUAAUUAGUCUGCAUGCCGCCGGGCGCCAUGCCUGCAGGUCGACUCUAGAAAACAUG,binding signal,PUM1 PUF domain R3-YYA,3.25 log2 enrichment (interaction score)
same,binding signal,PUM1 PUF domain R3-RAQ,3.8 log2 enrichment (interaction score)
same,binding signal,PUM1 PUF domain R3-WAR,2.65 log2 enrichment (interaction score)
same,binding signal,PUM1 PUF domain R3-LSN,2.89 log2 enrichment (interaction score)
GGCUAGAACUAGUGGAUCCCCCGGCGCCCGGCGGCUCGAGCCCGGGUAAGUGUAAAUUGUCUGCAUGCCGCCGGGCGCCAUGCCUGCAGGUCGACUCUAGAAAACAUG,binding signal,PUM1 PUF domain R1-SGE,3.87 log2 enrichment (interaction score)
GGCUAGAACUAGUGGAUCCCCCGGCGCCCGGCGGCUCGAGCCCGGGUAAGUGUAAAUAGUCUGCAUGCCGCCGGGCGCCAUGCCUGCAGGUCGACUCUAGAAAACAUG,binding signal,PUM1 PUF domain R4-KGY,4.05 log2 enrichment (interaction score)
same,binding signal,PUM1 PUF domain R5-GRK,3.37 log2 enrichment (interaction score)
same,binding signal,PUM1 PUF domain R4-WGA,3.8 log2 enrichment (interaction score)
same,binding signal,PUM1 PUF domain R8-RFE,2.4 log2 enrichment (interaction score)
same,binding signal,PUM1 PUF domain R8-NWE,2.9 log2 enrichment (interaction score)
same,binding signal,PUM1 PUF domain R4-VRT,4.25 log2 enrichment (interaction score)
same,binding signal,PUM1 PUF domain R3-VRV,3.29 log2 enrichment (interaction score)
GGCUAGAACUAGUGGAUCCCCCGGCGCCCGGCGGCUCGAGCCCGGGUAAGUGUCAAUAGUCUGCAUGCCGCCGGGCGCCAUGCCUGCAGGUCGACUCUAGAAAACAUG,binding signal,PUM1 PUF domain R5-RYI,3.71 log2 enrichment (interaction score)
same,binding signal,PUM1 PUF domain R5-GRK,2.77 log2 enrichment (interaction score)
same,binding signal,PUM1 PUF domain R5-RGT,5.24 log2 enrichment (interaction score)
GGCUAGAACUAGUGGAUCCCCCGGCGCCCGGCGGCUCGAGCCCGGGUAAGUGUAAAUCGUCUGCAUGCCGCCGGGCGCCAUGCCUGCAGGUCGACUCUAGAAAACAUG,binding signal,PUM1 PUF domain R1-KTE,4.3 log2 enrichment (interaction score)
same,binding signal,PUM1 PUF domain R1-SGE,1.55 log2 enrichment (interaction score)
GGCUAGAACUAGUGGAUCCCCCGGCGCCCGGCGGCUCGAGCCCGGGUAAGUGUACAUAGUCUGCAUGCCGCCGGGCGCCAUGCCUGCAGGUCGACUCUAGAAAACAUG,binding signal,PUM1 PUF domain R4-SQR,3.07 log2 enrichment (interaction score)
same,binding signal,PUM1 PUF domain R4-WGA,3.39 log2 enrichment (interaction score)
GGCUAGAACUAGUGGAUCCCCCGGCGCCCGGCGGCUCGAGCCCGGGUAAGUUUAAAUAGUCUGCAUGCCGCCGGGCGCCAUGCCUGCAGGUCGACUCUAGAAAACAUG,binding signal,PUM1 PUF domain R7-GND,3.28 log2 enrichment (interaction score)
same,binding signal,PUM1 PUF domain R7-RSL,3.53 log2 enrichment (interaction score)
